Assay outcomes as filed in PubChem BioAssay.
Pf Dd2 inh – inhibitors of Plasmodium falciparum Dd2 growth; Potency, µM (series often up to 28.9 µM), hits mostly inhibitors; actives 4.3% (n = 120,000); P. falciparum Dd2 growth, SYBR Green, 72 h; active means well fitted inhibition curve with a large enough effect; further: nearly all actives have a fitted effect of over 65% in size
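Readout: SYBR Green fluorescence, 485 nm excitation, 535 nm emission, after ~16 h lysis at 37C. Before that, Dd2-infected red cells (2.5% hematocrit) grew 72 h with compound, 29 uM top final concentration.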
Each line names hits and unclear results; the compound was inactive in the other large screens. The sample as a whole holds a higher share of hits than the screen did.

COc1ccc(-n2nc(C3CCN(Cc4ccc(C#N)cc4)CC3)[nH]c2=O)cc1	none
Cc1cnc(CNC(=O)CC2C(=O)NCCN2CCCc2ccccc2)cn1 (centres undefined)	none
CCOC(=O)c1c(Nc2ccc(F)cc2)nnc(-c2ccccc2)c1-c1ccccc1	none
CC(Cn1cncn1)NCc1cc(=O)c2cc(F)ccc2[nH]1 (centres undefined)	none
COc1ccc(C2C(C(=O)Nc3ccc(Cl)cc3)=C(C)Nc3nc(SCc4cccc(C)c4)nn32)cc1OC (centres undefined)	none
COc1cccc(C(=O)N2CCC3(CC2)N=C(c2cccc(Br)c2)NO3)c1	none
COc1ccc(-c2ccc(COc3ccc4c(cnn4CCC(=O)O)c3)cc2)c(Cl)c1	none
COc1cc(OC(F)(F)F)ccc1C(=O)N1CCC(C)(C(=O)O)CC1	none
CC(Cn1cncn1)NC(=O)c1cccc(S(=O)(=O)N2CCOCC2)c1 (centres undefined)	none
COc1ccc(CCNC(=O)Cc2c(C)c3cc4c(C)coc4c(C)c3oc2=O)cc1	none
COc1ccc(C(=O)N2[C@@H]3CC[C@H]2CC(NC(=O)c2ccc(F)cc2)C3)c(OC)n1 (some centres undefined)	none
COc1ccc(CNc2nc(SCc3ccccc3Cl)nc3ccccc23)cc1	none
CC1CCN(C(=O)CSc2nc3c([nH]c4ccccc43)c(=O)n2-c2ccccc2)CC1	none
Cc1ccc(-n2nc(C)c3c(C)c(CCC(=O)NCc4cccc(Cl)c4)c(C)nc32)cc1C	none
OCc1ccc(CN2C[C@H](O)C[C@H]2c2nc(-c3ccc(OC(F)(F)F)cc3)no2)o1	none
O=C(c1csc(-c2cccs2)n1)N1CCC2(CCCO2)CC1	none
Cc1ccc(CSC2=Nc3ccccc3C3=NC(CC(=O)NCc4cccs4)C(=O)N23)cc1 (centres undefined)	Pf Dd2 inh 3.16µM
CCCNC(=O)C1COC2(CCC(C)CC2)N1C(=O)c1ccccc1Cl (centres undefined)	none
c1cc2nc(C3CCNCC3)[nH]c2cn1	none
COc1ccc(CCC(=O)N2CCC(Oc3ccc(-c4noc(C)n4)cc3)C2)cc1 (centres undefined)	none
CCOc1cccc(CN2CCC3(CC2)CC(O)CCO3)c1 (centres undefined)	none
COc1ccc(C2C(C(=O)Nc3ccccc3)=C(C)Nc3nc(SCC(=O)c4ccc(C)cc4)nn32)cc1 (centres undefined)	none
OCC1(Cc2ccccc2)CCN(Cc2ccccc2-c2ccco2)CC1	Pf Dd2 inh 8.9µM
COc1ccc(NC(=O)c2c(NCc3ccc(OC)c(OC)c3OC)sc3c2CCC3)c(OC)c1	Pf Dd2 inh 10µM
CCc1nnc2ccc(N3CCN(C)CC3)nn12	none
O=C1CC(c2ccccc2)N(C(=O)c2cccs2)CCCCCN1 (centres undefined)	none
CC1CCN(c2nc3c(S(=O)(=O)c4cccc(Cl)c4)nnn3c3ccsc23)CC1	Pf Dd2 inh 13µM
O=C1NCCCCCN(Cc2ccc(F)cc2F)[C@H]2CCC[C@@H]12	none
CN1Cc2ccc(NCc3ccccc3)nc2C(C)(C(=O)NC2CCC2)C1 (centres undefined)	Pf Dd2 inh 4µM
CCCc1noc(-c2cccn3c(CNC(=O)Cc4ccccc4Cl)nnc23)n1	none
O=C(CC1N=C2c3ccccc3N=C(SCc3ccc(Cl)cc3)N2C1=O)NCc1cccs1 (centres undefined)	none
Cc1cccc(NC(=O)C(=O)NCC(c2cccnc2)N2CCN(Cc3ccccc3)CC2)c1 (centres undefined)	Pf Dd2 inh 7.9µM
COc1ccc(-n2nc3c(N4CCCC(C(=O)NCc5ccccc5C)C4)nnc(C)c3c2C)cc1 (centres undefined)	none
c1cc(-c2ccnc(NCC3(N4CCOCC4)CCCCC3)n2)ccn1	none
CNC(=O)[C@@H]1C[C@@H](O)CN1C1CCN(C(=O)CCc2nc3ccccc3s2)CC1	none
Cc1ncoc1C(=O)N1CCN(C(=O)N2CC3CC(C2)[C@H]2CCCC(=O)N2C3)CC1 (some centres undefined)	none
COc1cc2c(cc1OC)C(COc1ccc3c(C)cc(=O)oc3c1)N(C(=O)c1cccc(OC)c1OC)CC2 (centres undefined)	Pf Dd2 inh 8.9µM
CCCOc1ccc(C(=O)N(Cc2ccco2)Cc2ccco2)cc1	none
CCN1C(=O)CCN(S(=O)(=O)CC)CC12CCOCC2	none
Cn1nc(C(=O)N2CCC3(CCCNC3)C2)c2ccccc21 (centres undefined)	none
CC1=C(C(=O)OC(C)C)C(c2ccccc2C)N2C(CC(=O)NC3CC3)=CSC2=N1 (centres undefined)	Pf Dd2 inh 7.9µM
COCC(=O)NC1CCC12CCN(Cc1ccccn1)CC2 (centres undefined)	none
COCCN1C(=O)c2ccccc2C(C(=O)NCCc2ccc(OC)cc2)C12CCCC2 (centres undefined)	none
COCC1CN(C2CCC2)CC12CCN(C(=O)c1ccc(OC)c(F)c1)CC2 (centres undefined)	Pf Dd2 inh 5µM
Cc1cnc(-c2cccnc2)n1C1CCCN(CC2CCCCC2)C1 (centres undefined)	Pf Dd2 inh 11µM
